Experimental data taken from PubChem BioAssay (NCATS).
“And” between values parts separate entries of the source, which are not always exact repeats. Equal values may be shown once. Records with an inconclusive call do not appear. The source made the active and inactive calls. Calls come from the whole dose curve; as a rule, active = well fitted inhibition curve with a large enough effect; inconclusive = small, poorly fitted or top-dose-only effect; inactive = flat fitted curve, though single readings scatter.

Key:
[1] = qHTS profiling for inhibitors of Plasmodium falciparum proliferation (AID 504749);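 for activity, negative = inhibition: 0% = DMSO vehicle and full inhibition = artemisinin control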; for all read-outs here: nearly all actives have a fitted effect of over 60% in size; details: P. falciparum in erythrocytes, SYBR Green DNA, 72 h; for activity, negative = inhibition: at 28.7 µM (top of the series)
In short: (§1)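 Parasite proliferation within erythrocytes, 72 h exposure. Endpoint: SYBR Green I fluorescence after overnight lysis at room temperature. Controls: 0.29 uM artemisinin, DMSO.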

3D7 = assay: as above; details: P. falciparum in erythrocytes, SYBR Green DNA, 72 h; series mostly up to 28.7 µM
In short: as §1

7G8 = assay: as above; details: P. falciparum in erythrocytes, SYBR Green DNA, 72 h; series mostly up to 28.7 µM
In short: as §1

AA1029 = assay: as above; details: P. falciparum in erythrocytes, SYBR Green DNA, 72 h; series mostly up to 28.7 µM
In short: as §1

AS120 = assay: as above; details: P. falciparum in erythrocytes, SYBR Green DNA, 72 h; series mostly up to 28.7 µM
In short: as §1

ATS189 = assay: as above; details: P. falciparum in erythrocytes, SYBR Green DNA, 72 h; series mostly up to 28.7 µM
In short: as §1

ATS95 = assay: as above; details: P. falciparum in erythrocytes, SYBR Green DNA, 72 h; series mostly up to 28.7 µM
In short: as §1

C2A = assay: as above; details: P. falciparum in erythrocytes, SYBR Green DNA, 72 h; series mostly up to 28.7 µM
In short: as §1

CP185 = assay: as above; details: P. falciparum in erythrocytes, SYBR Green DNA, 72 h; series mostly up to 28.7 µM
In short: as §1

CP191 = assay: as above; details: P. falciparum in erythrocytes, SYBR Green DNA, 72 h; series mostly up to 28.7 µM
In short: as §1

CP192 = assay: as above; details: P. falciparum in erythrocytes, SYBR Green DNA, 72 h; series mostly up to 28.7 µM
In short: as §1

CP194 = assay: as above; details: P. falciparum in erythrocytes, SYBR Green DNA, 72 h; series mostly up to 28.7 µM
In short: as §1

CP201 = assay: as above; details: P. falciparum in erythrocytes, SYBR Green DNA, 72 h; series mostly up to 28.7 µM
In short: as §1

CP211 = assay: as above; details: P. falciparum in erythrocytes, SYBR Green DNA, 72 h; series mostly up to 28.7 µM
In short: as §1

CP215 = assay: as above; details: P. falciparum in erythrocytes, SYBR Green DNA, 72 h; series mostly up to 28.7 µM
In short: as §1

CP217 = assay: as above; details: P. falciparum in erythrocytes, SYBR Green DNA, 72 h; series mostly up to 28.7 µM
In short: as §1

CP237 = assay: as above; details: P. falciparum in erythrocytes, SYBR Green DNA, 72 h; series mostly up to 28.7 µM
In short: as §1

CP238 = assay: as above; details: P. falciparum in erythrocytes, SYBR Green DNA, 72 h; series mostly up to 28.7 µM
In short: as §1

CP203 = assay: as above; details: P. falciparum in erythrocytes, SYBR Green DNA, 72 h; series mostly up to 28.7 µM
In short: as §1
Potency is the fitted concentration of half-maximal effect.

CN1[C@@H]2CC[C@H]1CC(OC(=O)C(CO)c1ccccc1)C2 (stereo not given in full)
inactive: activity, negative = inhibition ([1]; parasite line A) -2.42% | Potency (3D7) | Potency (7G8) | Potency (AA1029) | Potency (AS120) | Potency (ATS189) | Potency (ATS95) | Potency (C2A) | Potency (CP185) | Potency (CP191) | Potency (CP192) | Potency (CP194) | Potency (CP201) | Potency (CP211) | Potency (CP215) | Potency (CP217) | Potency (CP237) | Potency (CP238)

CC(N)C(=O)OC(C)(C)Cc1ccc(Cl)cc1 (stereo not given)
active: Potency (7G8) 10 µM | Potency (CP237) 4.47 µM
inactive: activity, negative = inhibition ([1]; parasite line A) 3.68% | activity, negative = inhibition ([1]; parasite line B) 0.818% | Potency (3D7) | Potency (C2A) | Potency (CP191) | Potency (CP192)

O=C(O)c1cc(O)c(O)c(O)c1
inactive: activity, negative = inhibition ([1]; parasite line A) -23.1% | activity, negative = inhibition ([1]; parasite line B) -29.8% | Potency (AA1029) | Potency (AS120) | Potency (ATS189) | Potency (ATS95) | Potency (CP185) | Potency (CP192) | Potency (CP194) | Potency (CP201) | Potency (CP203) | Potency (CP211) | Potency (CP215) | Potency (CP217) | Potency (CP238)

CN(C)c1ccc(C(=C2C=CC(=[N+](C)C)C=C2)c2ccccc2)cc1
inactive: Potency (CP192)
active: Potency ([1]; parasite line A) 11.2 µM | Potency ([1]; parasite line B) 11.2 µM | Potency (3D7) 2.24 µM | Potency (7G8) 11.2 µM | Potency (AA1029) 8.91 µM | Potency (AS120) 11.2 µM | Potency (ATS189) 7.94 µM | Potency (C2A) 12.6 µM | Potency (CP191) 7.94 µM | Potency (CP203) 10.7 µM | Potency (CP217) 11.2 µM | Potency (CP237) 8.91 µM

O=C(CCN1CCN(CCO)CC1)N1c2ccccc2Sc2ccc(C(F)(F)F)cc21
inactive: Potency (AA1029) | Potency (ATS95) | Potency (CP192) | Potency (CP201) | Potency (CP215)
active: Potency ([1]; parasite line A) 14.1 µM | Potency (7G8) 7.94 µM | Potency (AS120) 14.1 µM | Potency (ATS189) 11.2 µM | Potency (CP191) 4.47 µM | Potency (CP237) 10 µM

O=c1[nH]c2ccccc2n1CCCN1CCN(C(c2ccccc2)c2ccccc2)CC1
inactive: activity, negative = inhibition ([1]; parasite line A) -13.9% | Potency (C2A) | Potency (CP201)
active: Potency (7G8) 7.08 µM | Potency (CP237) 8.91 µM

CCCOC(=O)c1ccc(O)cc1
inactive: activity, negative = inhibition ([1]; parasite line A) 4.05% | activity, negative = inhibition ([1]; parasite line B) 3.75% | Potency (3D7) | Potency (AA1029) | Potency (AS120) | Potency (ATS189) | Potency (ATS95) | Potency (C2A) | Potency (CP185) | Potency (CP191) | Potency (CP192) | Potency (CP194) | Potency (CP201) | Potency (CP203) | Potency (CP211) | Potency (CP215) | Potency (CP217) | Potency (CP237) | Potency (CP238)

Oc1c(Br)cc(Br)c2cccnc12
inactive: activity, negative = inhibition ([1]; parasite line A) -4.99% | activity, negative = inhibition ([1]; parasite line B) -18.5% | Potency (3D7) | Potency (AA1029) | Potency (ATS189) | Potency (ATS95) | Potency (C2A) | Potency (CP185) | Potency (CP191) | Potency (CP192) | Potency (CP194) | Potency (CP201) | Potency (CP203) | Potency (CP211) | Potency (CP215) | Potency (CP217) | Potency (CP237) | Potency (CP238)

Clc1ccccc1-c1nc(-c2ccncc2)no1
active: Potency (7G8) 10 µM
inactive: activity, negative = inhibition ([1]; parasite line A) 11.4% | activity, negative = inhibition ([1]; parasite line B) -1.37% | Potency (3D7) | Potency (AA1029) | Potency (ATS189) | Potency (ATS95) | Potency (C2A) | Potency (CP185) | Potency (CP191) | Potency (CP192) | Potency (CP194) | Potency (CP201) | Potency (CP211) | Potency (CP215) | Potency (CP217) | Potency (CP237) | Potency (CP238)

O=C(O)c1ccccc1Nc1cccc(C(F)(F)F)c1
inactive: activity, negative = inhibition ([1]; parasite line A) -6.43% | activity, negative = inhibition ([1]; parasite line B) 10.3% | Potency (3D7) | Potency (7G8) | Potency (AA1029) | Potency (AS120) | Potency (ATS189) | Potency (ATS95) | Potency (C2A) | Potency (CP185) | Potency (CP194) | Potency (CP201) | Potency (CP211) | Potency (CP215) | Potency (CP217) | Potency (CP237) | Potency (CP238)

Cc1nc2ccccc2n1Cc1ccc(Cl)cc1
inactive: Potency (3D7) | Potency (ATS95) | Potency (C2A) | Potency (CP185) | Potency (CP192) | Potency (CP237) | Potency (CP238)
active: Potency ([1]; parasite line A) 12.6 µM

CN1[C@@H](CC(=O)c2ccccc2)CCC[C@H]1C[C@H](O)c1ccccc1
inactive: activity, negative = inhibition ([1]; parasite line A) -28.5% | Potency (3D7) | Potency (C2A) | Potency (CP201) | Potency (CP203) | Potency (CP211)
active: Potency ([1]; parasite line B) 12.6 µM | Potency (7G8) 8.91 µM | Potency (AA1029) 11.2 µM | Potency (AS120) 12.6 µM | Potency (CP237) 7.94 µM

O=C(OCc1ccccc1)c1ccccc1
inactive: activity, negative = inhibition ([1]; parasite line A) -9.71% | activity, negative = inhibition ([1]; parasite line B) -8.05% | Potency (3D7) | Potency (7G8) | Potency (AA1029) | Potency (AS120) | Potency (ATS189) | Potency (ATS95) | Potency (C2A) | Potency (CP185) | Potency (CP191) | Potency (CP192) | Potency (CP194) | Potency (CP201) | Potency (CP211) | Potency (CP215) | Potency (CP217) | Potency (CP238)

CN1[C@@H]2CC[C@H]1CC(OC(c1ccccc1)c1ccccc1)C2 (stereo not given in full)
inactive: Potency (3D7) | Potency (C2A) | Potency (CP192)
active: Potency (7G8) 5.62 µM and 7.08 µM | Potency (AS120) 12.6 µM | Potency (ATS95) 12.6 µM | Potency (CP191) 8.91 µM | Potency (CP217) 12.6 µM

CCCCCCCCCCCCCCCC(=O)OC(C)C
inactive: Potency (3D7) | Potency (7G8) | Potency (AA1029) | Potency (AS120) | Potency (ATS189) | Potency (ATS95) | Potency (C2A) | Potency (CP185) | Potency (CP191) | Potency (CP192) | Potency (CP194) | Potency (CP201) | Potency (CP203) | Potency (CP211) | Potency (CP215) | Potency (CP217) | Potency (CP237) | Potency (CP238)
